Results on three compounds are retold here after PubChem BioAssay AID2284352 (EPA ToxCast).

Results filed as inconclusive are left out. Calls of active or inactive are those of the source. How the source made its calls: active means hit-call score of the fitted dose curve at least 0.9, where 1 is the maximum; inconclusive means response in the unintended direction; inactive means score below 0.9.

This assay concerns rainbow trout Peroxisome Proliferator-activated Receptor gamma (PPARg), gene 110528708. In words: ATG_rtPPARg_EcoTox2: Attagene TRANS-FACTORIAL EcoTox-2 HepG2 Assay for rainbow trout Peroxisome Proliferator-activated Receptor gamma (PPARg). The method, then: ATG_EcoTox2 is a cell-based, multiplexed assay created by modifying the existing Attagene TRANS-FACTORIAL system to include a panel of nuclear receptors from some or all the following species: human (Homo sapiens), african clawed frog (Xenopus laevis), rainbow trout (Oncorhynchus mykiss), japanese medaka (Oryzias latipes), and zebrafish (Danio rerio). The ECOTOX2-FACTORIAL format uses HepG2, a human liver cell line, with measurements taken at 24 hours after chemical dosing in a 24-well plate. ATG_rtPPARg_EcoTox2 is one of 29 assay components calculated in the ATG_EcoTox2 assay. It is designed to make measurements of mRNA induction, a form of inducible reporter, as detected with fluorescence intensity signals by Reverse transcription polymerase chain reaction (RT-PCR) and Capillary electrophoresis technology.The assay endpoint ATG_rtPPARg_EcoTox2 was analyzed in the positive analysis fitting direction relative to DMSO as the negative control and baseline of activity. Using a type of inducible reporter, measures of mRNA for gain-of-signal activity can be used to understand the reporter gene at the transcription factor-level as they relate to the gene PPARg. Furthermore, this assay endpoint can be referred to as a primary readout, because this assay has produced multiple assay endpoints where this one serves a reporter gene function. […]
Human liver HepG2 cells are transiently transfected with multiple reporter transcription units (MRTUs) in 6-well plates using FuGene 6 reagent (Roche; 3 ml FuGene/1 mg DNA). […] A major difference between the CIS and TRANS system is that in CIS activities of endogenous TFs are measured, whereas the TRANS assay evaluates changes in activities of exogenous, chimeric NR-Gal4 proteins. […] The fragments were purified using Qiaquick PCR columns (Qiagen), analyzed on an ABI 3130xL genetic analyzer (Applied Biosystems) with peak positions identified by using a set of X-rhodamine (ROX)-labeled MapMarker1000 molecular weight standards (BioVentures). […]
For `CCCCOCN(C(=O)CCl)c1c(CC)cccc1CC`, the compound was called inactive.

For the compound `O=S(=O)(O)C(F)(F)C(F)(F)C(F)(F)C(F)(F)C(F)(F)C(F)(F)F`, the call was inactive.

Regarding `O=C(O)C(F)(F)C(F)(F)C(F)(F)C(F)(F)C(F)(F)C(F)(F)C(F)(F)F`, the call was inactive.
